Hit rate of the full screen: of about 96,000 compounds, about 19,000 (20%) were called active. Not all results are given here. A number with no mark means an inactive call.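 Rule for the calls: active = blocking of liver enzyme CYP2C9 beyond about 50% at 5 µM (limit read from the data); inactive = the rest.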

The experiment deals with Cytochrome P450 2C9 (Homo sapiens) (UniProt P11712). Kind of experiment: blockers of cytochrome P450 2C9 activity – biochemical, luminescence, ADME assay, primary screen (AID 777). The settings on record: CYP2C9 Supersomes, luciferin-H conversion, at 5 µM, stronger effect = higher value.
Cytochrome P450 2C9 (Homo sapiens), sequence (P11712 whole entry, looked up): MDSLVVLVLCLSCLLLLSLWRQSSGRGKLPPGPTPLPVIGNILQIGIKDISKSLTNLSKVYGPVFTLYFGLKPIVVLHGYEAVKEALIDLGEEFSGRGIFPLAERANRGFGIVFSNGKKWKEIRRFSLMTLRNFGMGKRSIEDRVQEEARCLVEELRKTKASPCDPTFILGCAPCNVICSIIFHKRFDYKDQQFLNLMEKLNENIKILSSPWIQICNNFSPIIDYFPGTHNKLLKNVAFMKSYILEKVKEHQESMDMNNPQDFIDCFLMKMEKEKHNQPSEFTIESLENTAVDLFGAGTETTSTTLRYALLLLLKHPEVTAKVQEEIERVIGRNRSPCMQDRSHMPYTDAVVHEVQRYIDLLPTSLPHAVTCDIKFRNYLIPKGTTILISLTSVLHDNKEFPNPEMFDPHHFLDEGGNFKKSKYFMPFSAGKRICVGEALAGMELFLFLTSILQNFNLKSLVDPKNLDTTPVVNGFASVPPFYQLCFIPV
Usually inhibition stands for the relative decrease from the control value, in per cent. `COc1ccc(CNC(=O)C2CCC(CNc3c(N4CCOCC4)c(=O)c3=O)CC2)cc1` (stereo not drawn): the inhibition is -7.6%. In the case of `O=S(=O)(c1ccc2ccccc2c1)N1CCN(S(=O)(=O)N2CCOCC2)CC1`, the inhibition is -53.6%.

Turning to `COC(=O)CSc1nc(C2CC2)nc2ccccc12`, the inhibition is 48%. In the case of `COc1ccc(-n2c(Cc3cccn3C)nnc2SCC(=O)Nc2cc(C)cc(C)c2)cc1`, the inhibition was 28.5%. For the compound `CN(c1cccc(NC(=O)Nc2ccc(Cl)cc2)c1)S(C)(=O)=O`, the inhibition is 30.6%. The result for `COc1cc(OC)c(/C=N/NC(=O)c2ccc([N+](=O)[O-])cc2)cc1Br` reads 1.8%.

For the compound `CNC(=O)c1c(NC(NC(=O)c2ccco2)C(=O)c2ccc(Cl)cc2)sc2c1CCCC2` (stereo not drawn), the inhibition was 46.5%. The result for `Cn1c(=O)[nH]c(=O)c2c1nc(N1CCCCCC1)n2CC(=O)c1ccccc1` reads 7.5%; that for `O=S(=O)(O)c1nc2ccccc2n1Cc1ccc(Cl)cc1`, 43.6%; that for `CCCCOc1ccc(NC(=O)CSCC(=O)OCC)cc1`, 0.4%. In the case of `Cc1ccc(C(=O)C[n+]2cc(-c3ccccc3)n3c2CCCCC3)cc1`, the inhibition is -11.7%. As for `CCN1C(=O)C(CC(=O)Nc2cc(C)ccc2C)SC1=Nc1ccc(S(N)(=O)=O)cc1` (stereo not drawn), the inhibition was 90.8% (active). As to `Cc1ccc(S(=O)(=O)NC(C)C(=O)Nc2ccccc2C(=O)N2CCCC2)cc1` (stereo not drawn), the inhibition is 44.1%. The result for `ON=C1/C(=N\O)CC2(C/C1=N/O)OCCO2` reads -14.6%; that for `COc1ccc(N2CCN(C(=O)CNC(=O)c3ccc(C(C)(C)C)cc3)CC2)cc1`, 22.1%. As for `CC(C)NS(=O)(=O)c1ccc(CCC(=O)N2CCOCC2)cc1`, the inhibition is 0%. To `COc1ccc(C(=S)Nc2ccccc2)cc1` belongs 15%; to `O=C(Nc1ncc2c(n1)CC(c1ccco1)CC2=O)c1ccc(Cl)cc1` (stereo not drawn), 31.2%; to `Fc1ccc(CSc2nnc(-c3cc4c(s3)-c3ccccc3CC4)o2)cc1`, 52.4% (active). The result for `CCN(CC)CCNC(=O)CCCCCn1c(=O)[nH]c2cc(C(=O)OC)ccc2c1=O` reads 2.6%; that for `CCn1ncc(C2=NOC(C(=O)Nc3ccccc3C(=O)OC)C2)c1C` (stereo not drawn), -34.3%. Regarding `NC(=O)Cn1c(=O)oc2ccccc21`, the inhibition was -13.8%.

For the compound `COCCN(C(=O)c1ccco1)c1nnc(-c2ccc(OC)cc2)s1`, the inhibition was 9%. The result for `Cc1ccc(C)n1C(Cc1ccccc1)C(=O)O` (stereo not drawn) reads 28.3%; that for `CC(C)CNC(=S)NNC(=O)c1ccccc1OC(F)F`, 3.6%.

Take `CCN1CC=C2C(C#N)=C(N)C(C#N)(C#N)[C@H](c3ccoc3)[C@H]2C1`: the inhibition is -2.3%. As for `CCN(CC)S(=O)(=O)c1cccc(C(=O)NCC(=O)OCC(=O)NCc2ccccc2)c1`, the inhibition was 63.3% (active).

As for `COC(=O)C1=C(C)N(C)C(C)=C(C(=O)OC)C1c1cccc(Br)c1`, the inhibition was 93.8% (active).
